Values joined by “and” are separate entries in the source; they are usually repeats but may differ in a detail not shown here. Equal values may be shown once. Hit rate of the full screen: of about 5,500 compounds, about 2,000 (36%) were called active. About 18% were inconclusive and are not listed. Cut-off read from the data, not from the text of the source: active = normalized growth mostly below about 0.91 (no sharp cut-off); inconclusive = no clear call, values can overlap the other calls; inactive = mostly above about 0.92. This is one part of the list.
Test: chemical genetic growth profiling, strain panel (AID 1159580);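 note: tested at 20 µM; growth read once vehicle control cultures reached saturation at 30 °C; 1 = growth at the plate median or of vehicle wells; lower values mean less growth of the strain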
Conditions: S. cerevisiae deletion strains, growth OD

Measured: normalized growth

CC(=O)O[C@H]1C[C@@H](OC(C)=O)C(C)(C)C2C[C@@H](O)[C@]3(C)C(CC[C@@]4(C)[C@H](c5ccoc5)OC(=O)[C@H]5O[C@]543)[C@]21C (stereo partly specified)
active: locus YGL253W, strain hxk2, stronger effect = lower value 0.897
inactive: locus YAL021C, strain ccr4, stronger effect = lower value 1.05 | locus YAL026C, strain drs2, stronger effect = lower value 0.985 | locus YAL030W, strain snc1, stronger effect = lower value 0.995 | locus YBL061C, strain skt5, stronger effect = lower value 0.992 | locus YBR009C, strain hhf1, stronger effect = lower value 1 | locus YBR021W, strain FUR4, stronger effect = lower value 1.01 | locus YBR023C, strain chs3, stronger effect = lower value 1 | locus YBR171W, strain sec66, stronger effect = lower value 0.96 | locus YBR229C, strain ROT2, stronger effect = lower value 0.947 | locus YBR231C, strain swc5, stronger effect = lower value 0.977 | locus YBR279W, strain paf1, stronger effect = lower value 0.996 | locus YCL011C, strain gbp2, stronger effect = lower value 0.996 | locus YCL016C, strain dcc1, stronger effect = lower value 1.03 | locus YCL029C, strain bik1, stronger effect = lower value 0.971 | locus YCL069W, strain vba3, stronger effect = lower value 0.969 | locus YCR088W, strain abp1, stronger effect = lower value 0.983 | locus YDL005C, strain med2, stronger effect = lower value 1.01 | locus YDL035C, strain GPR1, stronger effect = lower value 0.965 | locus YDL040C, strain nat1, stronger effect = lower value 0.976 | locus YDL074C, strain BRE1, stronger effect = lower value 0.939 | locus YDL101C, strain DUN1, stronger effect = lower value 0.992 | locus YDL185W, strain tfp1, stronger effect = lower value 0.956 | locus YDL192W, strain arf1, stronger effect = lower value 0.977 | locus YDR001C, strain nth1, stronger effect = lower value 0.989 | locus YDR069C, strain doa4, stronger effect = lower value 0.981 | locus YDR101C, strain arx1, stronger effect = lower value 0.954 | locus YDR137W, strain rgp1, stronger effect = lower value 0.987 | locus YDR159W, strain sac3, stronger effect = lower value 0.936 | locus YDR162C, strain NBP2, stronger effect = lower value 0.948 | locus YDR195W, strain ref2 0.935 | locus YDR297W, strain sur2, stronger effect = lower value 0.992 | locus YDR318W, strain mcm21, stronger effect = lower value 0.982 | locus YDR334W, strain swr1, stronger effect = lower value 0.993 | locus YDR335W, strain msn5, stronger effect = lower value 0.99 | locus YDR388W, stronger effect = lower value 0.99 | locus YDR392W, strain spt3, stronger effect = lower value 0.966 | locus YDR502C, strain sam2, stronger effect = lower value 0.996 | locus YEL003W, strain gim4, stronger effect = lower value 0.977 | locus YEL037C, strain rad23, stronger effect = lower value 0.989 | locus YEL061C, strain CIN8 (second series), stronger effect = lower value 0.982 | locus YER015W, strain faa2, stronger effect = lower value 0.997 | locus YER016W, strain bim1, stronger effect = lower value 0.977 | locus YER110C, stronger effect = lower value 0.966 | locus YER111C, strain swi4, stronger effect = lower value 0.975 | locus YER155C, strain BEM2 (second series), stronger effect = lower value 1.02 | locus YER155C, strain BEM2, stronger effect = lower value 1.02 | locus YER167W, strain BCK2, stronger effect = lower value 0.995 | locus YFR010W, strain ubp6, stronger effect = lower value 0.963 | locus YGL078C, strain dbp3, stronger effect = lower value 0.978 | locus YGL086W, strain mad1, stronger effect = lower value 0.997 | locus YGL167C, strain pmr1, stronger effect = lower value 1 | locus YGL173C, strain kem1, stronger effect = lower value 0.962 | locus YGL227W, strain vid30, stronger effect = lower value 0.986 | locus YGL240W, strain doc1, stronger effect = lower value 0.973 | locus YGL248W, strain PDE1, stronger effect = lower value 0.97 | locus YGR078C, strain PAC10, stronger effect = lower value 1.01 | locus YGR135W, strain pre9, stronger effect = lower value 1.04 | locus YGR252W, strain gcn5, stronger effect = lower value 0.941 | locus YHR013C, strain ard1, stronger effect = lower value 0.997 | locus YHR027C, strain rpn1, stronger effect = lower value 0.986 | locus YHR030C, strain SLT2, stronger effect = lower value 0.982 | locus YHR079C, strain IRE1 (second series), stronger effect = lower value 0.986 | locus YHR079C, strain IRE1, stronger effect = lower value 0.999 | locus YHR094C, strain hxt1, stronger effect = lower value 0.975 | locus YHR129C, strain ARP1, stronger effect = lower value 0.988 | locus YHR142W, strain chs7, stronger effect = lower value 0.977 | locus YHR200W, strain rpn10, stronger effect = lower value 0.979 | locus YIL066C, strain RNR3, stronger effect = lower value 0.935 | locus YIL073C, strain SPO22, stronger effect = lower value 0.893 | locus YIL125W, strain kgd1, stronger effect = lower value 0.989 | locus YIR030C, strain dcg1, stronger effect = lower value 0.989 | locus YJL092W, strain hpr5, stronger effect = lower value 0.99 | locus YJL095W, strain BCK1 (second series), stronger effect = lower value 0.973 | locus YJL095W, strain BCK1, stronger effect = lower value 1.03 and 0.979 | locus YJL115W, strain asf1, stronger effect = lower value 0.996 | locus YJL129C, strain trk1, stronger effect = lower value 0.96 | locus YJL134W, strain LCB3, stronger effect = lower value 0.977 | locus YJL154C, strain vps35, stronger effect = lower value 0.995 | locus YJL164C, strain tpk1, stronger effect = lower value 1.01 | locus YJL166W, strain qcr8, stronger effect = lower value 0.955 | locus YJL168C, strain set2, stronger effect = lower value 0.995 | locus YJL187C, strain SWE1 (second series), stronger effect = lower value 1.01 | locus YJR043C, strain POL32, stronger effect = lower value 0.942 | locus YJR066W, strain TOR1, stronger effect = lower value 0.935 | locus YKL009W, strain mrt4, stronger effect = lower value 0.955 | locus YKL068W, stronger effect = lower value 0.969 | locus YKL085W, strain MDH1 (second series), stronger effect = lower value 0.987 | locus YKL085W, strain MDH1, stronger effect = lower value 0.987 | locus YKL160W, strain elf1, stronger effect = lower value 1.04 | locus YKL190W, strain CNB1, stronger effect = lower value 0.996 | locus YKR001C, strain vps1, stronger effect = lower value 0.978 | locus YKR026C, strain gcn3, stronger effect = lower value 1.05 | locus YKR091W, strain srl3, stronger effect = lower value 1 | locus YLL001W, strain dnm1, stronger effect = lower value 0.971 | locus YLL026W, stronger effect = lower value 0.994 | locus YLL041C, strain sdh2, stronger effect = lower value 0.989 | locus YLR027C, strain aat2, stronger effect = lower value 1.01 | locus YLR039C, strain RIC1, stronger effect = lower value 0.97 | locus YLR058C, strain SHM2, stronger effect = lower value 0.973 | locus YLR102C, strain apc9, stronger effect = lower value 0.973 | locus YLR113W, strain HOG1, stronger effect = lower value 1.02 | locus YLR221C, strain rsa3, stronger effect = lower value 0.969 | locus YLR258W, strain gsy2, stronger effect = lower value 0.992 | locus YLR262C, strain YPT6 (second series), stronger effect = lower value 0.985 | locus YLR268W, strain sec22, stronger effect = lower value 0.954 | locus YLR320W, strain mms22, stronger effect = lower value 0.978 | locus YLR330W, strain CHS5, stronger effect = lower value 0.992 | locus YLR342W, strain FKS1, stronger effect = lower value 1.01 | locus YLR357W, strain rsc2, stronger effect = lower value 1.04 | locus YLR370C, strain arc18, stronger effect = lower value 0.973 | locus YLR371W, strain rom2, stronger effect = lower value 0.986 | locus YLR384C, strain iki3, stronger effect = lower value 0.971 | locus YLR418C, strain cdc73, stronger effect = lower value 0.976 | locus YML016C, strain PPZ1, stronger effect = lower value 0.969 | locus YML032C, strain rad52, stronger effect = lower value 0.952 | locus YML120C, strain ndi1, stronger effect = lower value 1.01 | locus YML124C, strain tub3, stronger effect = lower value 0.992 | locus YMR058W, strain fet3, stronger effect = lower value 0.999 | locus YMR078C, strain ctf18, stronger effect = lower value 0.971 | locus YMR125W, strain sto1, stronger effect = lower value 1.01 | locus YMR129W, stronger effect = lower value 0.987 | locus YMR205C, strain PFK2, stronger effect = lower value 1.05 | locus YMR223W, strain ubp8, stronger effect = lower value 0.978 | locus YMR231W, strain pep5, stronger effect = lower value 0.971 | locus YMR307W, strain GAS1, stronger effect = lower value 1.01 | locus YNL067W, strain RPL9B, stronger effect = lower value 1.03 | locus YNL071W, strain lat1, stronger effect = lower value 0.984 | locus YNL128W, strain TEP1, stronger effect = lower value 0.954 | locus YNL153C, strain GIM3, stronger effect = lower value 1.01 | locus YNL183C, strain NPR1, stronger effect = lower value 0.944 | locus YNL209W, strain ssb2, stronger effect = lower value 0.999 | locus YNL233W, strain BNI4, stronger effect = lower value 1.02 | locus YNL248C, strain rpa49, stronger effect = lower value 0.962 | locus YNL250W, strain rad50, stronger effect = lower value 0.982 | locus YNL271C, strain bni1, stronger effect = lower value 0.983 | locus YNL298W, strain CLA4, stronger effect = lower value 0.993 | locus YNL307C, strain MCK1, stronger effect = lower value 0.99 | locus YNL322C, strain KRE1 (second series), stronger effect = lower value 0.987 | locus YNL322C, strain KRE1, stronger effect = lower value 0.987 | locus YNR049C, strain mso1, stronger effect = lower value 0.991 | locus YNR052C, strain pop2, stronger effect = lower value 0.999 | locus YOL006C, strain TOP1, stronger effect = lower value 0.955 | locus YOL012C, strain htz1 1.02 | locus YOL147C, strain pex11, stronger effect = lower value 0.998 | locus YOR001W, strain rrp6, stronger effect = lower value 0.935 | locus YOR061W, strain CKA2, stronger effect = lower value 0.967 | locus YOR069W, strain VPS5, stronger effect = lower value 1 | locus YOR070C, strain gyp1, stronger effect = lower value 1.02 | locus YOR080W, strain dia2, stronger effect = lower value 0.98 | locus YOR083W, strain WHI5, stronger effect = lower value 1.04 | locus YOR106W, strain vam3, stronger effect = lower value 1.02 | locus YOR136W, strain idh2, stronger effect = lower value 0.971 | locus YOR144C, strain elg1, stronger effect = lower value 0.964 | locus YOR184W, strain ser1, stronger effect = lower value 0.95 | locus YOR231W, strain MKK1, stronger effect = lower value 0.982 | locus YOR265W, strain rbl2, stronger effect = lower value 1.01 | locus YOR270C, strain vph1, stronger effect = lower value 0.841 | locus YOR290C, strain snf2, stronger effect = lower value 1.03 | locus YOR316C, strain cot1, stronger effect = lower value 0.989 | locus YPL051W, strain arl3, stronger effect = lower value 0.979 | locus YPL078C, strain atp4, stronger effect = lower value 1.02 | locus YPL106C, strain sse1, stronger effect = lower value 1.02 | locus YPL240C, strain hsp82, stronger effect = lower value 0.984 | locus YPL241C, strain CIN2, stronger effect = lower value 0.985 | locus YPL256C, strain CLN2, stronger effect = lower value 0.993 | locus YPR119W, strain clb2, stronger effect = lower value 0.998 | locus YPR141C, strain kar3, stronger effect = lower value 0.983 | locus YPR163C, strain tif3, stronger effect = lower value 0.986 | locus YPR167C, strain met16, stronger effect = lower value 0.988 | strain wtn01, stronger effect = lower value 0.972
